# In the library only some 11% were active in any assay of this set; here they are far more common.
# Pf growth 48h: inhibits P. falciparum growth in the first generation, 48 h. Potency, µM (series often up to 28.7 µM), for the others: at the highest dose activity change, negative = inhibition, most hits filed as inhibitors. P. falciparum luciferase growth in erythrocytes, 48 h. AID 504832. 310,000 tested, 5.9% active; further: on the % scale 0 is the no-effect control and ±100 the full control effect
#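 Erythrocytes infected with P. falciparum carrying an integrated firefly luciferase reporter (2% hematocrit, 0.1% parasitemia final) were exposed to compounds in RPMI 1640 with 0.5% Albumax at 37 C, 5% CO2. Growth inhibition was scored as reduced luminescence.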
# Sm TGR inh: S. mansoni TGR enzyme inhibition. Q962Y6. Potency, µM (series often up to 114 µM), for inactives: at the highest dose activity change, negative = inhibition, most hits filed as inhibitors. purified TGR, DTNB reduction, TNB absorbance 405 nm. 360,000 tested, 3% active; further: on the % scale 0 is the no-effect control and ±100 the full control effect; nearly all actives have a fitted effect of over 60% in size
#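 First, TGR (20 nM dispensed) and NADPH were mixed with compound. Second, a 15 min room-temperature incubation followed. Third, further NADPH and then DTNB were added to start the reaction. Finally, TNB absorbance was monitored kinetically.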
# Pf growth 96h: P. falciparum growth inhibition at 96 hours | P. falciparum luciferase reporter growth, 96 h | Potency, µM (series often up to 28.7 µM), for the others: at the highest dose activity change, negative = inhibition, most hits filed as inhibitors | 320,000 tested, 6.9% active | AID 504834; further: on the % scale 0 is the no-effect control and ±100 the full control effect
#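 Luminescence readout: decreased luciferase signal marks inhibited growth of reporter-expressing P. falciparum in infected red cells (2% hematocrit, 0.05% parasitemia final), exposed to compound two generations (96 h, 37 C, 5% CO2).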
# AMA1-RON2 inh: disrupts binding of P. falciparum AMA1 to RON2; AlphaScreen AMA1-biotinylated RON2 peptide binding; Potency, µM (titrated, usually from 58.2 µM), without a hit: at the highest dose activity change, negative = inhibition, actives largely listed as inhibitors; 360,000 tested, 0.2% active; AID 720542;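 further: 0% = vehicle wells and -100% = peptide control; nearly all actives have a fitted effect of over 45% in size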
#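 AMA1 (3D7) with his tag at 25 nM final met compounds first, then biotinylated RON2 peptide at 25 nM; detection used donor plus acceptor beads, 10 µg/mL apiece, read by AlphaScreen after 30 min at room temperature.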
# NS1 function inh: blocks influenza NS1 protein function | 270,000 tested, 0.4% active | Potency, µM (series often up to 46.1 µM), for the others: at the highest dose activity, positive = more growth; calls by dose curve; further: actives are rising curves; nearly all actives have a fitted effect of over 50% in size
#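 Growth recovery, yeast-based: influenza A NS1 expressed in S. cerevisiae causes slow growth, and suppressors are detected by OD600. The parent strain without NS1 is used as positive control.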
# * = called active by the depositor; ? = inconclusive; · = no result given. Unless noted, the call rests on the fitted dose curve; in most records, active means well fitted curve in the direction sought with a large enough effect; inconclusive means small, poorly fitted or top-dose-only effect, or another doubt; inactive means no such curve, though single readings can be large; an effect the other way counts as inactive or inconclusive. Potency means the concentration at half of the fitted maximal effect.
SMILES,Pf growth 48h,Sm TGR inh,Pf growth 96h,AMA1-RON2 inh,NS1 function inh
COC(=O)c1cc(NC(=O)c2nn(C)c3c2CSc2ccccc2-3)cc(C(=O)OC)c1,·,8%,·,·,·
CCOc1ccc(CNC(=O)C2=Cc3cccc(OC)c3OC2)cc1,·,-7%,·,·,·
Cc1oc(-c2ccccc2)nc1CN1C(=O)C(C)N=C(c2ccccc2F)c2cc(Cl)ccc21 (centres undefined),?,-2%,2.3µM*,0%,-19%
Cc1ccc(NS(=O)(=O)c2cc(NC(=O)c3ccc4c(c3)NC(=O)CS4)ccc2Cl)c(C)c1,-19%,4%,7.4µM*,1%,10%
O=C(N/N=C/c1ccc(Sc2nc3ccccc3s2)c([N+](=O)[O-])c1)c1ccccn1,?,-24%,10µM*,41%,10%
CCc1cccc2sc(N(CCCN3CCOCC3)C(=O)CS(=O)(=O)c3ccccc3)nc12,9.3µM*,4%,?,-22%,·
CCOC(=O)c1c(C)nn(-c2ccc(NC(=O)CSCC(=O)O)cc2)c1C,10%,8%,9%,1%,-4%
O=C(O)c1cccc(-c2noc(-c3ccccc3F)n2)c1,0.3µM*,·,?,·,·
COc1ccc(N=C2SC(CC(=O)Nc3ccccc3)C(=O)N2CCN2CCOCC2)cc1 (centres undefined),-5%,-8%,-2%,-5%,·
CSc1cccc(NC(=O)C2CCCN(c3ncnc4c3nc3n4CCCCC3)C2)c1 (centres undefined),-26%,8%,0%,-4%,1%
CCOc1ccc(-c2nc(CSCC(=O)NCc3ccco3)c(C)o2)cc1,?,?,13µM*,-5%,-9%
CCOc1ccc(-c2cc(C(=O)Nc3cccc(C(F)(F)F)c3)[nH]n2)c(C)c1,·,·,·,27%,·
